Experimental findings from PubChem BioAssay (EPA / NIEHS) are described below.

“And” between values parts separate entries of the source, which are not always exact repeats. Equal values may be shown once. Records with an inconclusive call do not appear. The source made the active and inactive calls. Rule for the calls, unless noted: active = hit-call score of the fitted dose curve at least 0.9, where 1 is the maximum; inactive = score below 0.9.

The target in test [1] is human Matrix Metalloproteinase-9 (MMP9), MMP9 (gene 4318) (UniProt P14780). Nature of the test: NVS_ENZ_hMMP9: NovaScreen (NVS) Enzymatic Assay for human Matrix Metalloproteinase-9 (MMP9) (AID 2283190; active = hit-call score of the fitted dose curve at least 0.9, where 1 is the maximum;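 note: cell-free recombinant MMP9 protease activity read by fluorescent substrate signal; active means inhibition seen as loss of fluorescence signal versus DMSO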). In outline: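 Cell-free fluorescence-intensity enzyme activity assay using extracted protein, read 1 h after dosing. Loss of signal versus DMSO baseline indicates inhibition; primary screen in duplicate at 25 uM, actives followed up in concentration series.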
human Matrix Metalloproteinase-9 (MMP9), MMP9 (gene 4318), sequence (P14780 whole entry, looked up): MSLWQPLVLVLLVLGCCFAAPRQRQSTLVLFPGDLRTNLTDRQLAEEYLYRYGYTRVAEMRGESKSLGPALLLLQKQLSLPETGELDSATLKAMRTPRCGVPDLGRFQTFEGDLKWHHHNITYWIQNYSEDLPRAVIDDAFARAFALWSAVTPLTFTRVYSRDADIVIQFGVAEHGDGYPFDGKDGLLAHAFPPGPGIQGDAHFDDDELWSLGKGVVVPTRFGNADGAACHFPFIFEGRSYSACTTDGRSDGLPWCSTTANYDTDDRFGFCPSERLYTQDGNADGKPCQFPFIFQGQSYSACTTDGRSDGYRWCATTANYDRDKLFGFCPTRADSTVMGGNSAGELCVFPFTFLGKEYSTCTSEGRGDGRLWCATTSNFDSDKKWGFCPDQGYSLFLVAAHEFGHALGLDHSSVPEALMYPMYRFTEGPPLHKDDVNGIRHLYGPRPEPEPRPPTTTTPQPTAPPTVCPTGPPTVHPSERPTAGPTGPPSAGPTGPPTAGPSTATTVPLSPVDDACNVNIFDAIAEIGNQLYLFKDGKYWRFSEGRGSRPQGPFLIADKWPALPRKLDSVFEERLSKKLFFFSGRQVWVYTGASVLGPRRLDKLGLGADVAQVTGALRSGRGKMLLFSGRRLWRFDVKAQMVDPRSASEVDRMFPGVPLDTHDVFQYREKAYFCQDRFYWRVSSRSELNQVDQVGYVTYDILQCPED

Read-out in test [2]: E-selectin (Homo sapiens) (UniProt P16581)
Nature of the test: BSK_SAg_Eselectin: BioMAP Diversity Plus: SAg Assay for Eselectin Biomarker Activity (AID 2283091). The conditions noted are these: primary human HUVEC with PBMC; actives raise or lower the signal. In outline: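 Human umbilical vein endothelial cells co-cultured with peripheral blood mononuclear cells, SAg system. E-selectin is measured by ELISA 24 h after dosing and fitted bidirectionally against DMSO. Cytotoxicity is checked by SRB staining of parallel cultures.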

Read-out in test [3]: Monokine induced gamma interferon (MIG), CXCL9 (gene 4283)
Nature of the test: BSK_SAg_MIG: BioMAP Diversity Plus: SAg Assay for Monokine induced gamma interferon (MIG) Biomarker Activity (AID 2283092). The conditions noted are these: primary human HUVEC with PBMC; actives raise or lower the signal. In outline: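 ELISA readout of MIG/CXCL9; primary human umbilical vein endothelial cells co-cultured with peripheral blood mononuclear cells; 24 h post-dose; gain/loss fit vs DMSO baseline.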

Test [4] can be described thus: BSK_SAg_PBMCCytotoxicity: PBMC Cytotoxicity Assessment in the BioMAP Diversity Plus: SAg Assay (AID 2283093).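 For AC50: PBMC superantigen activated with SEB plus TSST-1 one hour after compound addition.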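 Note: PBMC viability measured as Alamar Blue reduction fluorescence at 546/580 nm; fitted both ways against DMSO so a hit may be loss or gain of signal.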 The conditions noted are these: primary human HUVEC with PBMC. Put shortly: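 Alamar Blue reduction (6 h, ex/em 546/580 nm) read after 90 h culture of PBMC pre-dosed 1 h then stimulated with SEB plus TSST-1, 20 ng/mL each. Gain or loss of signal fitted relative to DMSO.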

Read-out in test [5]: Interleukin-8 (IL8), CXCL8 (gene 3576)
Nature of the test: BSK_SAg_IL8: BioMAP Diversity Plus: SAg Assay for Interleukin-8 (IL8) Biomarker Activity (AID 2283094). The conditions noted are these: primary human HUVEC with PBMC; actives raise or lower the signal. In outline: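 Primary human endothelial cells with PBMC, exposed 24 h; IL-8 determined by ELISA, analysed bidirectionally relative to DMSO.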

Test [6] is described as follows: BSK_SAg_Proliferation: Cell Proliferation Assessment in the BioMAP Diversity Plus: SAg Assay (AID 2283095).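 Note: relative cell number as total protein by SRB absorbance in sub-confluent culture.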 The conditions noted are these: primary human HUVEC with PBMC. Put shortly: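 A human primary co-culture of umbilical vein endothelium and blood mononuclear cells receives compound; relative cell number is quantified at 96 h by SRB staining and 560 nm absorbance, with DMSO-referenced bidirectional curve fitting.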

A short description of test [7]: BSK_SAg_SRB: Viability Assessment in the BioMAP Diversity Plus: SAg Assay (AID 2283096).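 Note: cells read one day after compound addition; hits may be either gain or loss of signal compared with DMSO.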 The conditions noted are these: primary human HUVEC with PBMC. In outline: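 SRB absorbance at 560 nm served as the viability read-out. Cells (HUVEC plus peripheral blood mononuclear cells) were TCA-fixed and stained 24 h post-dosing; activity fitted in both directions against DMSO controls.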

The target in test [8] is human Caspase 5 (CASP5), CASP5 (gene 838) (UniProt P51878). The test is described as follows: NVS_ENZ_hCASP5: NovaScreen (NVS) Enzymatic Assay for human Caspase 5 (CASP5) (AID 2283137; active = hit-call score of the fitted dose curve at least 0.9, where 1 is the maximum). Put shortly: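 Caspase 5 enzyme activity, detected as fluorescence signal loss, is measured in a biochemical format using E. coli-expressed protein. Reading occurs 2 hours post-dosing. Screening runs at 25 uM, with confirmed actives titrated to 50 uM maximum.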
human Caspase 5 (CASP5), CASP5 (gene 838), sequence (P51878 whole entry, looked up): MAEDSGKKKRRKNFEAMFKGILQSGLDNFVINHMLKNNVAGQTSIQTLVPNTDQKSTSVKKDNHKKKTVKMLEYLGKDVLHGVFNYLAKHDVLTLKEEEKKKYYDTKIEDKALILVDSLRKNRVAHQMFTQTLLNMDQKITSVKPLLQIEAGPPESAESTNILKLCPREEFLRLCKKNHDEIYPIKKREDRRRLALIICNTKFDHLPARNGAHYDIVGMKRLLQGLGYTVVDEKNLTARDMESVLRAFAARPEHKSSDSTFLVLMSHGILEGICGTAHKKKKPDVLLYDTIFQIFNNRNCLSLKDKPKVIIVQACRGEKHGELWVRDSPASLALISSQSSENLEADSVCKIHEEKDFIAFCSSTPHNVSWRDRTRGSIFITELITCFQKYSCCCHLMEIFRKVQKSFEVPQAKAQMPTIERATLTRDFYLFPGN

Test [9] has as its target human Ephrin type-A Receptor 1 (EphA1), EPHA1 (gene 2041) (UniProt P21709). The test is described as follows: NVS_ENZ_hEphA1: NovaScreen (NVS) Enzymatic Assay for human Ephrin type-A Receptor 1 (EphA1) (AID 2283158; active = hit-call score of the fitted dose curve at least 0.9, where 1 is the maximum;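 note: activity is signal loss versus DMSO meaning EphA1 kinase inhibition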). Put shortly:
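Cell-free kinase activity with recombinant protein, 1 hour after dosing; product separated by electrophoretic mobility shift, fluorescence read. Primary screen at 25 uM in duplicate; hits run as concentration-response up to 50 uM, relative to DMSO.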

Test [10] addresses human CYP2D6, CYP2D6 (gene 1565) (UniProt P10635). Nature of the test: NVS_ADME_hCYP2D6: NovaScreen (NVS) CYP450-related Enzyme Activity (ADME) Assay for human CYP2D6 (AID 2283107; active = hit-call score of the fitted dose curve at least 0.9, where 1 is the maximum). Put shortly:
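Cell-free assay using recombinant human CYP2D6 expressed in insect cells, with a fluorogenic substrate read after 1 h. Primary screen in duplicate at 10 uM; actives followed up in concentration series. Loss of signal fitted relative to acetonitrile.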

The target in test [11] is Cytochrome P450 2C19 (Homo sapiens) (UniProt P33261). The test is described as follows: NVS_ADME_hCYP2C19: NovaScreen (NVS) CYP450-related Enzyme Activity (ADME) Assay for human CYP2C19 (AID 2283113; active = hit-call score of the fitted dose curve at least 0.9, where 1 is the maximum;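 note: potency for inhibition seen as loss of fluorescent signal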). In outline: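 Cell-free recombinant human CYP2C19 from insect cells, fluorescent substrate; activity read by fluorescence intensity 1 h after dosing. Primary screen in duplicate at 10 uM; actives retested in concentration series. Signal loss versus acetonitrile negative control.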

Test [12] deals with human Beta-secretase (BACE), BACE1 (gene 23621) (UniProt P56817). Nature of the test: NVS_ENZ_hBACE: NovaScreen (NVS) Enzymatic Assay for human Beta-secretase (BACE) (AID 2283140; active = hit-call score of the fitted dose curve at least 0.9, where 1 is the maximum;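 note: hits are inhibitors that reduce fluorescent substrate signal versus DMSO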). In outline:
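Enzyme activity of SF9-produced BACE1 is measured cell-free by fluorescence, 1 hour post dosing, normalised to DMSO. Screening used 25 uM in duplicate, with concentration-response follow-up for actives.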

Test [13] deals with human Dual Specificity Protein Phosphatase 3 (DUSP3), DUSP3 (gene 1845) (UniProt P51452). The test is described as follows: NVS_ENZ_hDUSP3: NovaScreen (NVS) Enzymatic Assay for human Dual Specificity Protein Phosphatase 3 (DUSP3) (AID 2283152; active = hit-call score of the fitted dose curve at least 0.9, where 1 is the maximum). In outline: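 Cell-free fluorescence-intensity enzyme activity assay with recombinant protein and substrate; loss of signal fitted relative to DMSO baseline. Primary screen in duplicate at 25 uM, actives then run in concentration series; measured 0 h after dosing.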
human Dual Specificity Protein Phosphatase 3 (DUSP3), DUSP3 (gene 1845), sequence (P51452 whole entry, looked up): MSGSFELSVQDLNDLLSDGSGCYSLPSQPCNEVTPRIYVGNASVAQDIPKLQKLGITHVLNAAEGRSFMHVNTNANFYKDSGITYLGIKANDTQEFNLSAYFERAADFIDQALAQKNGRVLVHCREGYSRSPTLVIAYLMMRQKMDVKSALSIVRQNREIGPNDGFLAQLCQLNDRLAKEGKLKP

E-selectin (Homo sapiens), sequence (P16581 whole entry, looked up): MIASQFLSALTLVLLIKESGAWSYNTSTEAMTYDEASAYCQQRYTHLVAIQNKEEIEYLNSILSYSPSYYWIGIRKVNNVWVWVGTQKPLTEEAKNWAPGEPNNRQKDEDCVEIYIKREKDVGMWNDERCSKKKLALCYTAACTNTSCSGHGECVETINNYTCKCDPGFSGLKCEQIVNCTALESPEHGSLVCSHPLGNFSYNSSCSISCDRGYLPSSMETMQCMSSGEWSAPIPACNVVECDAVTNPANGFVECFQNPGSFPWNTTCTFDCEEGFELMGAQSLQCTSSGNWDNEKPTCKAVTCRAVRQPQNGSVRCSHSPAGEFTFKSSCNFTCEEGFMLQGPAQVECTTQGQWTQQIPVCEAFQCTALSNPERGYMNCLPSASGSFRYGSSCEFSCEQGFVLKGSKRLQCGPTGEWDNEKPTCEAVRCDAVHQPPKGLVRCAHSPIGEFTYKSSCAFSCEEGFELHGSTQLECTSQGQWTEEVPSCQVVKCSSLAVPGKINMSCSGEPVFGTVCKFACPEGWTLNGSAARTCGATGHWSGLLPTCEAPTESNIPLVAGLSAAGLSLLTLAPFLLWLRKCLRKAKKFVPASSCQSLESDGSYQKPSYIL
human Ephrin type-A Receptor 1 (EphA1), EPHA1 (gene 2041), sequence (P21709 whole entry, looked up): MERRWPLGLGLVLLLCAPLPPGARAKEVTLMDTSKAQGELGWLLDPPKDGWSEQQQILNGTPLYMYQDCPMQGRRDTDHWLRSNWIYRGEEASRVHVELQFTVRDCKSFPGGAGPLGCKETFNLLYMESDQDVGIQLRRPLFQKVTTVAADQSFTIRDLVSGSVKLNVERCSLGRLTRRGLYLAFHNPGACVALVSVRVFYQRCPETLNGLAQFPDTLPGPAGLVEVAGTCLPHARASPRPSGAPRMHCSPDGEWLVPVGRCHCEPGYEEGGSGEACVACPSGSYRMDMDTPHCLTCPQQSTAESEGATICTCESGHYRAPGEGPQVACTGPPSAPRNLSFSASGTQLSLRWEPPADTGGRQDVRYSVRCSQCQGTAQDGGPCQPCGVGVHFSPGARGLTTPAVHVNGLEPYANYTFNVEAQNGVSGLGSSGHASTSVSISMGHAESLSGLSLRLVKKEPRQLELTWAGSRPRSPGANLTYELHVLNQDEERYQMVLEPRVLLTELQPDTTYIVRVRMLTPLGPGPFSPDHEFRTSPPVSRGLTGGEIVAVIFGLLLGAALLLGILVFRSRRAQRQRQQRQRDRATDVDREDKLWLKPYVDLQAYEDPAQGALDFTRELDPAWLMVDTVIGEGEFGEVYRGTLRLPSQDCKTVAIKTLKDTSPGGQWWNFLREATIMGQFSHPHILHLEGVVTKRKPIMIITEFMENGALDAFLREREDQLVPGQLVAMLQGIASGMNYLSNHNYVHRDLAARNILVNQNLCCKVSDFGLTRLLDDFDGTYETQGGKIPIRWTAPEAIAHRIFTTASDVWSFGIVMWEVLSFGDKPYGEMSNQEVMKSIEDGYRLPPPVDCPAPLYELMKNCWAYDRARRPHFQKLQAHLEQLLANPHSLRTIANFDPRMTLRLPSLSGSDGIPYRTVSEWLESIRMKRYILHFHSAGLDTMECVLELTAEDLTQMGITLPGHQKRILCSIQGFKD
human Beta-secretase (BACE), BACE1 (gene 23621), sequence (P56817 whole entry, looked up): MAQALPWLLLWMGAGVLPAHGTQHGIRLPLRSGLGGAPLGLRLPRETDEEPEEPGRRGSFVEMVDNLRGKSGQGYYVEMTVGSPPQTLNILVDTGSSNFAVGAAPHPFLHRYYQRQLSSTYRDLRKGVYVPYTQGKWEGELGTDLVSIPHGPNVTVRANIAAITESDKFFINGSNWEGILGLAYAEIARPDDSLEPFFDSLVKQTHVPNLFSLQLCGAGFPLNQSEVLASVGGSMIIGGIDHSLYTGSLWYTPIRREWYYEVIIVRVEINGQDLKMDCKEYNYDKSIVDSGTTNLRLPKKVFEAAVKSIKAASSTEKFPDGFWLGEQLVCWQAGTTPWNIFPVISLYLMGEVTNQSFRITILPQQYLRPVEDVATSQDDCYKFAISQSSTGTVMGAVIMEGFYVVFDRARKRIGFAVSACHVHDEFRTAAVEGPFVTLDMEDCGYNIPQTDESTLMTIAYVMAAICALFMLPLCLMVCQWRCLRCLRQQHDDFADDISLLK
human CYP2D6, CYP2D6 (gene 1565), sequence (P10635 whole entry, looked up): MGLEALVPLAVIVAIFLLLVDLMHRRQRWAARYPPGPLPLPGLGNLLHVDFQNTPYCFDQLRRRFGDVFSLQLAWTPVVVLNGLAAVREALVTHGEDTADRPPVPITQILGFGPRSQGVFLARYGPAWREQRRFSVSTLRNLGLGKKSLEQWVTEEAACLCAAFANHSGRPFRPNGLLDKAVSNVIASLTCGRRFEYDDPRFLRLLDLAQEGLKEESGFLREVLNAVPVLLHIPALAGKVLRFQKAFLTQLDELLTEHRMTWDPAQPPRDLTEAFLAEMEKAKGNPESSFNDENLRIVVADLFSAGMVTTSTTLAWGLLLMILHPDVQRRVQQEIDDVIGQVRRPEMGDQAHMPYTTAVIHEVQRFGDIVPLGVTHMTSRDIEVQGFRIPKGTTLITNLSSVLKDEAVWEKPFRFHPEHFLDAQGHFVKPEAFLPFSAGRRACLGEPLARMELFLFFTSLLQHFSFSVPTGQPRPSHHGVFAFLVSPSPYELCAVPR

As for `CC(=O)CCC(C)C`, the molecule was called inactive in test [1].

Take `CC(C)(C)c1cc(CCC(=O)NCCCCCCNC(=O)CCc2cc(C(C)(C)C)c(O)c(C(C)(C)C)c2)cc(C(C)(C)C)c1O`: the outcome in test [2], in test [3], in [4], in [5], in [6] and in test [7] was inactive.

On to `O=C1C=CC(=O)N1c1ccc(Cc2ccc(N3C(=O)C=CC3=O)cc2)cc1`, for which the AC50 is 6.88 µM (active) in [2]; 13 µM (active) in test [3]; 7.25 µM (active) in [4]; 4.35 µM (active) in [5]; 3.92 µM (active) in test [6]; 20 µM (active) in test [7]. Besides, the values for the AC50 in test [8] and in test [1] were 4.26 µM (active) and 2.59 µM (active), respectively. Besides, the call in test [9] was inactive.

As to `CC1=CCC2C(=O)OC(=O)C2C1` (stereo unspecified), in [9], the molecule was classed as inactive.

Consider `OCC(O)CC(F)(F)C(F)(F)C(F)(F)C(F)(F)C(F)(F)C(F)(F)C(F)(F)C(F)(F)F` (stereo unspecified), for which the result in test [2], in test [3], in test [4], in test [5], in test [6] and in test [7] was inactive.

On to `C=CC(=O)OCC(F)(F)C(F)(F)C(F)(F)COC(=O)C=C`, for which the AC50 in test [2] is 8.53 µM (active) and 9.25 µM (active); in test [3], 19.3 µM (active) and 18.6 µM (active); in test [4] it was 14.2 µM (active) and 12.8 µM (active); in test [5], 14.2 µM (active) and 5.57 µM (active); in [6], 6.99 µM (active) and 5.35 µM (active); in test [7], 43.7 µM (active) and 45.6 µM (active).

Take `Brc1nc2ccccc2s1`: the result in test [2], in test [3], in test [4], in [5], in test [6] and in test [7] was inactive. For the same molecule, the outcome in test [9] was inactive.

On to `O=C1c2c(O)ccc(Nc3ccc(CCO)cc3)c2C(=O)c2c([N+](=O)[O-])ccc(O)c21`, for which the outcome in test [2] and in [7] was inactive. Besides, the AC50 is 33.7 µM (active) in test [3]; 9.47 µM (active) in test [4]; 0.379 µM (active) in test [5]; 20 µM (active) in [6]; 5 µM (active) in test [10]; 4.49 µM (active) in test [11]. The half-maximal activity concentration (AC50) in test [8] was 0.148 µM (active); in test [12], 0.129 µM (active); in test [13], 2.37 µM (active).

For `c1ccc(C[P+](c2ccccc2)(c2ccccc2)c2ccccc2)cc1`, the AC50 in test [11] is 1.87 µM (active).

`CCN(CC)c1ccc(C=O)c(O)c1`: the result in [2], in test [3], in test [4], in test [5], in test [6] and in [7] was inactive.

On to `CCC(C)CO` (stereo unspecified), for which the molecule was called inactive in [12]. In test [1], the AC50 was 6.58 µM (active).

The AC50 is the concentration giving half of the maximal activity seen.
